High-throughput results deposited in PubChem BioAssay by National Center for Advancing Translational Sciences (NCATS).
An excerpt weighted towards active compounds, which were near 3.1% of everything screened.
OvCa metastasis = ovarian cancer metastasis inhibition, 3D TME model. Potency, µM (titrated, usually from 45.8 µM), for the others: top-dose activity change, negative = inhibition, actives largely listed as inhibitors. AID 1963576. 46,000 tested, 0.1% active. SKOV3ip1-GFP adhesion/invasion on 3D omental model, fluorescence;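 note: potency is the fitted concentration of half-maximal effect; plate controls were DMSO wells for no effect and tomatine positive control wells for full effect; nearly all actives have a fitted effect of over 65% in size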
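Primary human omental fibroblast/mesothelial 3D culture pre-formed 48 h. SKOV3ip1-GFP cells added with compounds (0.36-46 umol/L), incubated 2 h RT/16 h 37 C, fixed; GFP cells quantified at 488/509 nm.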
PMP22 txn prim = PMP22 gene transcription modulation; S16 Pmp22-F2sN Schwann cells, FLuc/NLuc coincidence luminescence, 24 h; Potency, µM (doses to about 57.5 µM), without a hit: at the highest dose activity change, negative = inhibition, usual class: inhibitors; 43,000 tested, 2% active; AID 1508649; active = clear falling dose curves in both reporters; inconclusive = both reporters move, but less clearly or upward; inactive = either reporter flat; the % is the NLuc reporter signal; note: potency is the fitted concentration of half-maximal effect; % is set by controls: 0 for no effect and ±100 for the full control effect
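Luminescent read-out of sequential FLuc and NLuc signals from a reporter embedded in the Pmp22 3' UTR of S16 Schwann cells, taken after 24 h compound exposure at 37C; compounds reducing both signals score as inhibitors of expression.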
mTORC1 inh = reduces mTORC1 signaling in Tsc2 and p53 null MEF cells | Tsc2-/- p53-/- MEF, phospho-rpS6 immunofluorescence/PI, 24 h | Potency, µM (top dose mostly 38.3 µM), for the others: top-dose activity change, negative = inhibition, actives largely listed as inhibitors | 44,000 tested, 0.78% active | AID 493208;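 note: potency is the fitted concentration of half-maximal effect; plate controls were DMSO for no effect and rapamycin for full effect; nearly all actives have a fitted effect of over 50% in size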
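Read-out: phospho-S6 Alexa-488 intensity over PI intensity per well, scored as % active cells using thresholds from rapamycin (7.5 nM) and DMSO controls. Tsc2-/-, p53-/- MEFs exposed to compound for 24 h; PI cell count recorded as viability.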
p53null 39C tox = p53 null cell cytotoxicity, nonpermissive temperature | 55,000 tested, 0.97% active | H1299 p53-null (neo) cells, 39C, ATPlite viability, 24 h | Potency, µM (titrated, usually from 46.1 µM), inactives show at the highest dose activity, negative = cell killing, hits mostly cytotoxic;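 note: potency is the fitted concentration of half-maximal effect; 0% = DMSO only and -100% = full killing by 100 µM tamoxifen; nearly all actives have a fitted effect of over 50% in size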
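Following overnight plating at 37C (600 cells/well), H1299-neo or H1299-p53A138V cells are dosed up to 46 uM. Incubation lasts 24 hr at 39C before ATP detection.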
S16 F2sN tox = S16 Schwann cell cytotoxicity | S16 Pmp22-F2sN Schwann cells viability, CellTiter-Glo, 24 h | Potency, µM (titrated, usually from 57.5 µM), for inactives: at the highest dose activity change, negative = cytotoxicity, usual class: cytotoxic | 43,000 tested, 0.48% active; note: potency is the fitted concentration of half-maximal effect; % is set by controls: 0 for no effect and ±100 for the full control effect; nearly all actives have a fitted effect of over 65% in size
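Luminescence from CellTiter-Glo, read by CCD camera after a 15 min room-temperature incubation, served as the viability signal. Reporter Schwann cells (S16 Pmp22-F2sN) had been treated with pin-transferred compounds for 24 h at 37C.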
p53null 32C kill = p53 null cell cytotoxicity, permissive temperature; 55,000 tested, 0.62% active; Potency, µM (series often up to 46.1 µM), for inactives: at the highest dose activity change, negative = cytotoxicity, usual class: cytotoxic; H1299-neo p53 null cells, ATP luminescence, 24 h, 32C;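 note: potency is the fitted concentration of half-maximal effect; 0% = DMSO only and -100% = full killing by 100 µM tamoxifen; nearly all actives have a fitted effect of over 55% in size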
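H1299-neo (p53-null) cells, 600/well, were pre-incubated overnight at 37C, then exposed to compounds at up to 46 uM for 24 hr at 32C. Viability was measured as ATP content by luminescence, and AC50 values came from Hill fits.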
NLuc saturating = inhibits NanoLuc at saturating substrate, PMP22 counter-screen | AID 1508638 | Potency, µM (top dose mostly 57.5 µM), inactives show at the top dose activity change, negative = inhibition, most hits filed as inhibitors | 690 tested, 4% active | shares compounds with PMP22 txn prim | Secreted NLuc enzyme (filtered S16 cell medium), Nano-Glo luminescence; note: potency is the fitted concentration of half-maximal effect; % is set by controls: 0 for no effect and ±100 for the full control effect
NLuc Km counter = counter-screen for PMP22 expression modulators: NanoLuc inhibition at Km; AID 1508639; Potency, µM (highest dose often 57.5 µM), without a hit: at the top dose activity change, negative = inhibition, usual class: inhibitors; secreted NLuc enzyme, coelenterazine luminescence, Km conditions; shares compounds with PMP22 txn prim; 690 tested, 5% active; note: potency is the fitted concentration of half-maximal effect; % is set by controls: 0 for no effect and ±100 for the full control effect
FLuc counter = inhibits firefly luciferase, PMP22 counter-screen. shares compounds with PMP22 txn prim. purified P. pyralis FLuc, luminescence, 10 min. Potency, µM (series often up to 57.5 µM), for inactives: at the top dose activity, negative = inhibition, actives largely listed as inhibitors. 690 tested, under 10 active; note: % of control where 0% means no effect
Target sequence (P08659 whole entry, looked up): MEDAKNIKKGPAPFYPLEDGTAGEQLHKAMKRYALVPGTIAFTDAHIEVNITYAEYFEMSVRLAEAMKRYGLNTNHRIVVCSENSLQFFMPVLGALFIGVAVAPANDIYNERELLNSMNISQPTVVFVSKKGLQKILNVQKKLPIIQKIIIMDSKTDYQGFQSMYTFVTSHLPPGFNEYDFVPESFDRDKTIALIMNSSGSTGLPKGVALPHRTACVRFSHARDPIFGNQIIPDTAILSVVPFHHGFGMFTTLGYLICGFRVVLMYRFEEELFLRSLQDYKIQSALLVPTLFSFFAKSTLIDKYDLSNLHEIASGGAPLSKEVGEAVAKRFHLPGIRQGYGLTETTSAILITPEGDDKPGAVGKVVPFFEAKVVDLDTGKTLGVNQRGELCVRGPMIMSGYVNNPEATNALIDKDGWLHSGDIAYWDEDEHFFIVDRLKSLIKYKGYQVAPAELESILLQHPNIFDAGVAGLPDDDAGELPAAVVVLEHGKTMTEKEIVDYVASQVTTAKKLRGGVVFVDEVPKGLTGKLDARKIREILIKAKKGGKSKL
S16 F2sN tox cnf = confirmation of cytotoxicity in S16 Pmp22-F2sN Schwann cells (luciferase reporters placed in the Pmp22 gene); S16 Schwann cells viability, CellTiter-Glo ATP luminescence, 24 h; Potency, µM (highest dose often 57.5 µM), inactives show at the top dose activity change, negative = viability loss, actives largely listed as cytotoxic; shares compounds with PMP22 txn prim; 690 tested, 7% active; note: potency is the fitted concentration of half-maximal effect; % is set by controls: 0 for no effect and ±100 for the full control effect
PMP22 txn cnf = confirmation of modulators of PMP22 gene transcription in S16 cells. S16 Schwann cells Pmp22-F2sN, dual luciferase, 24 h. 690 tested, 22% active. Potency, µM (highest dose often 57.5 µM), inactives show top-dose activity change, negative = inhibition, usual class: inhibitors. shares compounds with PMP22 txn prim. AID 1508646; active = clear falling dose curves in both reporters; inconclusive = both reporters move, but less clearly or upward; inactive = either reporter flat; the % is the FLuc reporter signal; note: potency is the fitted concentration of half-maximal effect
PMP22 HiBiT cnf = confirmation of modulators of rat PMP22 protein expression; AID 1508647; Potency, µM (titrated, usually from 27.9 µM), for the others: at the top dose activity change, negative = inhibition, hits mostly inhibitors; 95 tested, under 10 active; shares compounds with PMP22 txn prim; S16 Schwann cells Pmp22-HiBiT, luminescence, 48 h
Target sequence (P25094 whole entry, looked up): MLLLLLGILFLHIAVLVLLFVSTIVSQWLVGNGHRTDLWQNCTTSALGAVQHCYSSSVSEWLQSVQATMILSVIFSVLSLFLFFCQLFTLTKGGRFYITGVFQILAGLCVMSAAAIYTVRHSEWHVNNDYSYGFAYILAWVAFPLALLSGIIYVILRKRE
Starred values were filed as active, the others as inactive; i = inactive; ? = inconclusive; · = not tested or not shown; [ ] = another dose, or the depositor's remark. Unless noted, calls come from the whole dose curve; as a rule, active = well fitted curve in the direction sought with a large enough effect; inconclusive = small, poorly fitted or top-dose-only effect, or another doubt; inactive = no such curve, though single readings can be large; an effect the other way counts as inactive or inconclusive.

SMILES | OvCa metastasis | PMP22 txn prim | mTORC1 inh | p53null 39C tox | S16 F2sN tox | p53null 32C kill | NLuc saturating | NLuc Km counter | FLuc counter | S16 F2sN tox cnf | PMP22 txn cnf | others
CCN(c1ccccc1)S(=O)(=O)c1ccc(NC(=O)c2cc(=O)c3ccc(C)c(C)c3o2)cc1 | 1% | -18% | 0% | 2% | -6% | 16% | · | · | · | · | ·
COc1ccc(CC2SC(=O)NC2=O)cc1C(=O)NCc1ccc(C(F)(F)F)cc1 (centres undefined) | 2% | · | · | · | · | · | · | · | · | · | ·
Cc1oc(-c2cccc(Cl)c2)nc1CN1CCC(C(=O)NCCc2ccc(Cl)cc2)CC1 | 2% | -22% | 0% | -13% | 22% | -4% | · | · | · | · | ·
Cc1cnc(CNC(=O)c2c(=O)c3ccc(N4CCCN(C)CC4)nc3n3c2sc2ccccc23)cn1 | 2%[23.2 µM] | · | · | · | · | · | · | · | · | · | ·
COC(=O)c1c(-c2ccc(Cl)cc2)noc1N1CCN(c2cccc(OC)c2)CC1 | -23% | 7µM* | 4% | 11% | ? | -6% | ? | -5% | 4% | 5% | 12µM*
CCCS(=O)(=O)c1ncc(Cl)c(C(=O)Nc2c(C(=O)Nc3ccccc3)oc3ccccc23)n1 | -12% | 7.1µM* | 2.1µM* | 16µM* | ? | -29% | -13% | 1.4µM* | 6% | 17µM* | 8.2µM*
O=C(CCS(=O)(=O)c1nc(-c2cccs2)cc(C(F)(F)F)n1)Nc1ccc(OC(F)(F)F)cc1 | 0% | ? | -17% | ? | ? | 17% | -3% | ? | 2% | ? | 9.1µM* | PMP22 HiBiT cnf=?
COC(=O)c1c(-c2ccc(Cl)cc2)noc1N1CCN(c2ccccc2OC)CC1 | ? | 8.9µM* | 9% | ? | ? | 13% | -5% | -3% | -7% | 30% | 19µM* | PMP22 HiBiT cnf=28%
COc1ccc(-c2c(C)nn3c(N4CCN(c5cc(Cl)ccc5C)CC4)cc(C)nc23)cc1OC | i | 15µM* | -18% | 4% | 13% | -3% | -16% | ? | 3% | 1% | -37%
COc1ccc(C=Cc2cc(OC)c(OC)c(OC)c2)cc1NC(=O)[C@H](N)CO | 29% | · | · | · | · | · | · | · | · | · | ·
COc1ccc(C(C(=O)NCc2ccccc2)N(C(=O)Cn2nnc3ccccc32)c2ccc(F)cc2)cc1 (centres undefined) | -8% | 11µM* | -4% | -20% | 5% | -4% | -1% | 2% | 0% | -1% | -1%
CC(=O)N[C@@H]1[C@H](O[C@@H]2c3ccc(c(Cl)c3)Oc3cc4cc(c3O[C@H]3O[C@H](CO)[C@@H](O)[C@H](O)[C@H]3NC(=O)CCCCCCCC(C)C)Oc3ccc(cc3Cl)C[C@H]3NC(=O)[C@H](N)c5ccc(O)c(c5)Oc5cc(O)cc(c5)[C@H](NC3=O)C(=O)N[C@H]4C(=O)N[C@H]3C(=O)N[C@@H]2C(=O)N[C@@H](C(=O)O)c2cc(O)cc(O[C@H]4O[C@H](CO)[C@@H](O)[C@H](O)[C@H]4O)c2-c2cc3ccc2O)O[C@H](CO)[C@@H](O)[C@@H]1O | -17% | · | · | · | · | · | · | · | · | · | ·
CC[C@H]1OC(=O)[C@H](C)[C@@H](O[C@H]2C[C@@](C)(OC)[C@@H](O)[C@H](C)O2)[C@H](C)[C@@H](O[C@@H]2O[C@H](C)C[C@H](N(C)C)[C@@H]2O)[C@](C)(OC)C[C@@H](C)C(=O)[C@H](C)[C@@H](O)[C@]1(C)O | -2% | · | · | · | · | · | · | · | · | · | ·
C[C@]12CC[C@@H]3c4ccc(O)cc4CC[C@H]3[C@H]1C[C@@H](O)[C@H]2O | 4% | · | · | · | · | · | · | · | · | · | ·
COc1ccc(NC(=O)c2nc(S(=O)(=O)Cc3ccc(C)cc3)ncc2Cl)cc1 | ? | 11µM* | 3.7µM* | ? | ? | -21% | -11% | -15% | 3% | ? | 5.8µM* | PMP22 HiBiT cnf=-9%
CCOc1ccccc1NC(=O)c1c(NC(=O)COc2ccccc2)sc2c1CCCCC2 | -27% | 13µM* | -4% | -13% | 1% | -2% | 0% | 3% | -2% | 7% | 3%
CCOc1ccccc1N1CC(c2nc3ccccc3n2CCCOc2ccccc2OC)CC1=O (centres undefined) | 1% | -21% | -13% | -11% | 3% | -2% | · | · | · | · | ·
CC(C)COc1ccccc1C1CC(=O)Nc2cc3c(cc21)OCO3 (centres undefined) | i | 8.4µM* | ? | ? | -14% | 52% | ? | ? | -15% | -23% | ?
COC(=O)c1ccc(CSc2nc3c([nH]c4ccccc43)c(=O)n2-c2cccc(Cl)c2)o1 | i | 18µM* | -2% | -10% | 13% | -1% | ? | -18% | 0% | ? | 6.1µM*
CCc1ccc(S(=O)(=O)Nc2cccc(-c3ccc(OC)nn3)c2)s1 | 9% | -19% | -1% | -1% | ? | 2% | · | · | · | · | ·
COCCOc1ccc2c(c1)ncn2-c1ccc2cccc(N3CCC(N)CC3)c2n1 | 5% | · | · | · | · | · | · | · | · | · | ·
COc1ccc(CC2=NN3C([C@@H](CCc4ccccc4)[C@@H](C)O)=NC(C)C3C(=O)N2)cc1OC (some centres undefined) | -9% | · | · | · | · | · | · | · | · | · | ·
CNC(=O)c1cc(COc2nnc(Nc3ccc(Cl)cc3)c3ccoc23)ccn1 | -10% | · | · | · | · | · | · | · | · | · | ·
Cc1ccc(C(=O)c2oc3ccccc3c2NC(=O)c2nc(S(C)(=O)=O)ncc2Cl)cc1F | -14% | 7.6µM* | 1% | 4% | ? | -3% | -9% | -16% | -2% | 22µM* | 13µM*
CCOC(=O)c1c(NC(=O)c2nc(S(C)(=O)=O)ncc2Cl)sc(C(C)=O)c1C | ? | 4.3µM* | 3.7µM* | 23% | ? | -9% | ? | ? | -10% | 14µM* | 3.4µM* | PMP22 HiBiT cnf=?
COc1ccc(-n2c(SCc3nc(-c4ccc(C)cc4)no3)nnc2-c2ccncc2)cc1 | i | ? | -2% | 4% | -10% | -1% | · | · | · | · | ·
